Screening data deposited in PubChem BioAssay by National Center for Advancing Translational Sciences (NCATS).
This is a sample that favours compounds with a hit; in the whole collection about 7.5% have one here.
FLuc counter: counter-screen for miR-21 project: firefly luciferase inhibitors or activators | purified FLuc, Km substrates, luminescence inhibition | Potency, µM (series often up to 57.5 µM), inactives show at the top dose activity change, negative = inhibition, most hits filed as inhibitors | actives 6.9% (n = 360,000) | AID 588342;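 further: plate controls were vehicle for no effect and reference inhibitor for full effect; nearly all actives have a fitted effect of over 55% in size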
Target sequence (P08659 whole entry, looked up): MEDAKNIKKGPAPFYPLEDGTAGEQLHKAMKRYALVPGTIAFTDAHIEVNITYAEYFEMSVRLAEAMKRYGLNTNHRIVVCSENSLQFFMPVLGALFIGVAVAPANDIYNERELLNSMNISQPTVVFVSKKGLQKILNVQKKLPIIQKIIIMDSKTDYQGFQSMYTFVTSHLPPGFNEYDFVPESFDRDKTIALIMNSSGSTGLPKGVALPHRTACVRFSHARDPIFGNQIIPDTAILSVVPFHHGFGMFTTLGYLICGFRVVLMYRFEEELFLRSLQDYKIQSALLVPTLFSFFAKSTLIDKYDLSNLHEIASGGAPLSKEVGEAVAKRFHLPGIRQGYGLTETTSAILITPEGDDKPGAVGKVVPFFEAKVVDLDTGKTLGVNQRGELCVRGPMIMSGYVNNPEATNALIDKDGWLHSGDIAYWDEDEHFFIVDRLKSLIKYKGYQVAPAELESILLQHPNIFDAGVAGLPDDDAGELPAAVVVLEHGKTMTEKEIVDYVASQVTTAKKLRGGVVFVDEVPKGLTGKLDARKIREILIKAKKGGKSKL
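Purified P. pyralis luciferase (10nM final) with 10uM D-luciferin and 10uM ATP (Km levels) in 50mM Tris acetate pH 7.5, 10mM Mg acetate, 0.01% Tween-20, 0.05% BSA; qHTS 6-point titration, ~60 µM downward; luminescence read.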
NPC1 prom act: activates the NPC1 promoter; Huh7 NPC1 promoter luciferase reporter, 24 h; Potency, µM (top dose mostly 9.22 µM), for inactives: at the top dose activation, most hits filed as activators; actives 2.4% (n = 320,000); AID 485313; further: % of control where 0% means no effect; nearly all actives have a fitted effect of over 60% in size
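NPC1 promoter–luciferase Huh7 cells; 24 h compound; luminescence.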
Rab9 prom act: activators of Rab9 promoter | Huh7 Rab9 promoter-luciferase reporter, luminescence, 24 h | Potency, µM (titrated, usually from 9.22 µM), inactives show at the top dose activation, negative = inhibition, usual class: activators | actives 2.8% (n = 320,000); further: % of control where 0% means no effect; nearly all actives have a fitted effect of over 60% in size
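Measured in stably transfected Huh7 cells bearing a Rab9 promoter–luciferase construct: 24 h compound treatment at 37 °C, followed by luminescence detection.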
Luc counter: counter-screen: inhibitors of Kinase-Glo firefly luciferase. Q27757. Kinase-Glo luciferase, ATP luminescence, 8 min. Potency, µM (series often up to 38.3 µM), without a hit: top-dose activity change, negative = inhibition, hits mostly inhibitors. actives 0.28% (n = 200,000). AID 1379; further: on the % scale 0 is the no-effect control and ±100 the full control effect; nearly all actives have a fitted effect of over 60% in size
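Compounds were added to a substrate mix at pH 7.2 (50 mM imidazole, 10 uM ATP, within the enzyme's linear range), followed by Kinase-Glo detection reagent; luminescence was measured after 8 minutes at ambient temperature.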
ELG1 genotoxic: inducers of genotoxicity in HEK293T ELG1-luciferase cells | actives 1.3% (n = 330,000) | AID 504466 | HEK293T ELG1-luciferase reporter, luminescence, 16 h | Potency, µM (highest dose often 46 µM), without a hit: at the top dose activity change, positive = activation, hits mostly activators; further: % of control where 0% means no effect; nearly all actives have a fitted effect of over 60% in size
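HEK293T cells expressing luciferase-tagged ELG1 were treated with compound or DMSO for 16 hr at 37°C. Luciferase activity was then read after 30 min with ONE-Glo at room temperature; rising signal flags genetic stress.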
SMN2 splice enh: SMN2 splice variant enhancement | HEK293 SMN2-luciferase splicing reporter, luminescence, 30-36 h | Potency, µM (doses to about 46.1 µM), for the others: at the top dose activity change, positive = activation, usual class: activators | actives 2.8% (n = 210,000); further: % of control where 0% means no effect; nearly all actives have a fitted effect of over 55% in size
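HEK293 cells carry an SMN2 minigene-luciferase reporter in which exon 7 inclusion puts luciferase in frame. Cells were seeded at 2000 cells/well, attached for 10-12 hours, then exposed to compounds for 30-36 hours at 37C before ONE-Glo luminescence.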
Numbers without * were called inactive; ? = inconclusive; . = not tested or not shown; [ ] = dose if it differs, or a comment. The call rests on the fitted dose curve; in most records, active means well fitted curve in the direction sought with a large enough effect; inconclusive means small, poorly fitted or top-dose-only effect, or another doubt; inactive means no such curve, though single readings can be large; an effect the other way counts as inactive or inconclusive. Potency means the concentration at half of the fitted maximal effect.

SMILES	FLuc counter	NPC1 prom act	Rab9 prom act	Luc counter	ELG1 genotoxic	SMN2 splice enh
COc1ccc(C(=O)CC(=O)c2ccccc2O)cc1OC	?	10.6%	-3.6%[1.84 µM]	-0.7%	?	?
COc1ccccc1-c1ccc(SCC(=O)NCCc2ccccc2)nn1	-11.5%	-3.1%	22.0%	-1.6%	-1.8%	-4.6%
CCn1cc2nc(SCC(=O)Nc3ccc(OC)c(Cl)c3)n(Cc3ccc(OC)cc3)c(=O)c2n1	-8.9%	.	.	.	.	4.8%
CCOc1ccc(C(=O)c2oc3ccccc3c2NC(=O)Cc2coc3cc(C)cc(C)c23)cc1	-5.3%	.	.	.	.	-0.9%
Cn1ccnc1SCC(=O)c1cc2ccccc2o1	9.53µM*	?	?	8.5%	?	2.7%
O=C(Nc1cc(Cl)cc(Cl)c1)c1ccc(F)c(S(=O)(=O)N2CCCCCC2)c1	-3.9%	.	.	.	.	.
O=S(=O)(Nc1cccc(-c2ccc(N3CCCCC3)nn2)c1)c1cccc(F)c1	2.39µM*	.	.	.	.	.
CCCOc1ccc(Cn2c(=O)sc3ccccc32)cc1	-13.8%	.	.	.	.	-18.3%
COc1ccc2c(c1)CCc1c(C(=O)NC3CCCCC3)noc1-2	1.35µM*	1.41µM*	1.12µM*	-11.9%	?	7.08µM*
Cc1ccc(C(=O)Nc2nnc(S(=O)(=O)N3CCOCC3)s2)cc1	-22.7%	4.0%	?	.	-0.4%	.
O=C(NC1CCCCCC1)c1c(O)c2ccccc2[nH]c1=O	2.69µM*	1µM*	?	-6.6%	?	2.5%
COc1ccccc1-c1ccc(SCc2cccc(F)c2)nn1	23.9µM*	11.8%	19.0%	0.2%	7.0%	22.8%
Cc1ccc(SCC(=O)Nc2ccccc2C(=O)O)cc1	8.49µM*	?	?	0.0%	17.2%	?
O=C(Nc1ccc2nsnc2c1)NC1CCCCC1	6.75µM*	2.24µM*	1.41µM*	18.5%	?	?
Cc1ccc(NC(=O)CN2CCN(C)CC2)cc1Br	0.8%	-2.8%	2.0%	.	0.4%	.
Cc1ccc(CN2CCC(CNC(=O)c3cc4ccc5cccnc5c4[nH]3)CC2)cc1	-2.0%	.	.	.	.	.
O=C(CS(=O)(=O)c1ccccc1)c1ccc2c(c1)OCCO2	6.01µM*	2.82µM*	2.82µM*	10µM*	?	-11.0%
CCCCCc1ccc(-c2ccc(=O)[nH]n2)cc1	19µM*	9.2%	2.9%	13.8%	18.5%	-9.0%
COc1ccc(C(C)=O)cc1COc1ccc(Cl)cc1Cl	15.1µM*	-1.3%	0.3%	.	-4.3%	.
CCc1ccc(CNC(=O)c2ccc(CSc3nc4ccncc4n3Cc3ccccc3)cc2)cc1	-10.8%	.	.	.	.	-22.8%
COc1ccc2c(c1)CCc1c(C(=O)NCc3ccco3)noc1-2	7.57µM*	3.55µM*	1.58µM*	0.1%	?	7.08µM*
COc1ccc(CCNC(=O)C2CCCN(c3nn4c(=O)cc(C)nc4s3)C2)cc1OC (stereo unspecified)	-3.1%	6.5%	-2.1%	-0.1%	-3.2%	9.0%
CCn1c(-c2cc(-c3ccc(C)cc3)nc3ccccc23)n[nH]c1=S	6.75µM*	9.0%	8.6%	-2.0%	6.5%	5.3%
C=CCNCCCCOc1ccc(OCc2ccccc2)cc1	16.9µM*	?	?	4.6%	13µM*	23.6%
Cc1ccc(-n2[nH]c(C)c(/C=N/NC(=O)c3ccc(O)cc3O)c2=O)cc1	0.426µM*	23.1%	4.2%	.	?	.
SMILES	FLuc counter	NPC1 prom act	Rab9 prom act	Luc counter	ELG1 genotoxic	SMN2 splice enh
O=C(N[C@@H](Cc1c[nH]c2ccccc12)C(=O)NC1CC1)c1ccccc1Cl	?	?	?	-0.3%	?	11.2µM*
COc1ccc(OC)c(C(=O)CSc2nnnn2C)c1	-0.9%	18.4%	5.4%	-3.8%	-2.2%	1.0%
CC1(C)CC[C@]2(C(=O)O)CC[C@]3(C)C(=CC[C@@H]4[C@@]5(C)CC[C@H](O[C@@H]6O[C@H](C(=O)O)[C@@H](O)[C@H](O[C@@H]7OC[C@H](O)[C@H](O)[C@H]7O)[C@H]6O)C(C)(C)[C@@H]5CC[C@]43C)[C@@H]2C1	.	.	.	.	-10.3%	.
Cc1cccc(C)c1NC(=O)N1CCC(C(=O)c2ccc(F)cc2)CC1	0.5%	-2.6%	-2.1%	.	-2.2%	.
Cc1ccc(-c2nnc(Nc3cccc(Cl)c3)c3ccccc23)cc1S(=O)(=O)NCC1CCCO1 (stereo unspecified)	-11.1%	.	.	.	.	-1.0%
Cc1cccc(C)c1N/C=C/c1onc(C)c1[N+](=O)[O-]	3.1%	.	.	-0.9%	.	-0.9%
CCC(C)(C)c1ccc2c(c1)C(=O)c1ccccc1C2=O	1.69µM*	1.58µM*	2.82µM*	-12.1%	?	?
CC1CCCN(c2ccc(C(=O)NCc3ccccc3)cn2)C1 (stereo unspecified)	?	17.5%	?	1.8%	4.8%	?
Cn1c2ccccc2c2cnn(CC(=O)Nc3ccccc3F)c(=O)c21	1.3%	.	.	.	.	2.5%
O=C(/C=C/c1cccs1)NC1CC1	-18.4%	6.9%	17.9%	-3.5%	3.6%	1.8%
COc1ccc(CCNC(=O)C2CCN(S(=O)(=O)c3ccc(F)cc3)CC2)cc1	2.4%	2.9%	6.4%	.	-1.7%	.
O=C(Cn1sc2ccccc2c1=O)NC12CC3CC(CC(C3)C1)C2	7.57µM*	13.3%	14.1%	-1.1%	1.0%	-16.0%
O=C(NCCNC(=O)c1ccc(-c2ccc(Cl)c(Cl)c2)o1)c1cnccn1	15.1µM*	8.1%	2.0%	.	-4.4%	.
COc1ccc(S(=O)(=O)NCc2cc(=O)n(C)c(=O)n2C)cc1C	6.8%	-2.6%	-1.6%	.	-0.5%	.
Cc1nn(CC(=O)Nc2cccc(C(F)(F)F)c2)c(=O)c2nn(-c3ccccc3)c(C)c12	-16.2%	.	.	.	.	.
COc1ccccc1N1CCN(c2cc(C)nc3c(-c4ccc(Cl)cc4)c(C)nn23)CC1	2.8%	.	.	.	.	.
CCc1nnc(N/N=C/c2ccccc2Cl)n1N	-24.0%	1.6%	-5.2%	4.3%	3.4%	-5.5%
COc1ccc(Nc2nc(-c3ccccc3F)nc3ccccc23)cc1OC	26.9µM*	-3.5%	0.3%	.	-9.9%	.
COc1ccc(C(=O)/C=C/c2ccc(N(C)C)cc2)c(OC)c1	10.7µM*	-7.1%	-2.0%	.	?	.
O=C(NC1CCCCC1)C1COc2ccccc2O1 (stereo unspecified)	1.8%	0.5%	3.3%	.	3.7%	.
CCOc1cc(/C=C2\COc3ccccc3C2=O)ccc1OCC(=O)N(C)C	-17.7%	2.4%	-6.9%	.	-23.8%	.
CCCCOc1ccc(C(=O)Nc2cc(C)c(OCC(=O)N3CCOCC3)c(C)c2)cc1	2.13µM*	14.0%	0.5%	5.7%	-5.9%	-68.2%
O=C(NNC(=O)c1ccccc1F)c1ccc(-c2ccc(Cl)cc2)o1	?	-0.8%	-1.3%	.	0.9%	.
COc1cccc2cc(-c3nc4ccccc4[nH]3)c(=O)oc12	1.69µM*	1.41µM*	2.24µM*	.	?	.
N/C(=N\OC(=O)COc1ccccc1)c1ccncc1	?	16.8%	20.9%	.	?	.
COc1cc(/C=N/NC(=O)c2nc(C)cc(C)n2)ccc1O	?	13.6%	18.7%	17.1%	9.1%	?
